In PubChem BioAssay (NCI):
This is part of a sample that, as a whole, favours compounds with a hit. Of some 79,000 tested, about 15% had one in any assay. Calls of active or inactive are those of the source. Rule as the data show it: active = growth inhibition above about 70%; inactive = the rest.

Columns and labels:
[1] = NCI Yeast Anticancer Drug Screen. Data for the rad50 strain (AID 155);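 also: 0% = growth of vehicle-only cultures of the same strain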; conditions: S. cerevisiae rad50 strain growth inhibition; at 50.0 µM; active compounds read high
Outline: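 Vehicle-treated cultures provide the reference for the growth inhibition reported for compound-exposed, repair-deficient yeast.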

[2] = NCI Yeast Anticancer Drug Screen. Data for the mec2-1 strain (AID 157); conditions: S. cerevisiae mec2-1 strain, at 50.0 µM, active compounds read high
Outline: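 Growth inhibition is read against vehicle-treated controls after compound exposure of the mec2-1 yeast strain, which is defective in DNA damage repair or cell cycle control.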

[3] = NCI Yeast Anticancer Drug Screen. Data for the sgs1 mgt1 strain (AID 161);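 also: 0% = growth of cultures given vehicle only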; conditions: S. cerevisiae sgs1 mgt1 strain, at 50.0 µM, active compounds read high
Outline: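 Percent growth inhibition was derived by comparing compound-exposed mutant yeast with vehicle-exposed cultures. The strain carries alterations in DNA damage repair.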

[4] = NCI Yeast Anticancer Drug Screen. Data for the cln2 rad14 strain (AID 165);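 also: 0% = growth equal to vehicle treated cultures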; conditions: S. cerevisiae cln2 rad14 strain, at 50.0 µM, active compounds read high
Outline: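 Growth inhibition, relative to vehicle-treated controls, is the read-out. The test organism is a yeast strain with defined genetic alterations, cln2 rad14.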

[5] = NCI Yeast Anticancer Drug Screen. Data for the bub3 strain (AID 167); conditions: S. cerevisiae bub3 mutant strain, at 50.0 µM, active compounds read high
Outline: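 Mutant yeast screening strain plus compound; vehicle-treated cultures serve as the 0% inhibition reference.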

[6] = NCI Yeast Anticancer Drug Screen. Data for the mlh1 rad18 strain (AID 175); conditions: S. cerevisiae mlh1 rad18 strain growth inhibition; at 50.0 µM; active compounds read high
Outline: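 Cells of a genetically altered yeast strain, deficient in DNA damage repair, were treated with compound. Their growth was then compared with that of vehicle-treated cultures to give inhibition.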

Measured: growth inhibition

NC(CCC1CCCCC1)C(=O)O (stereo not given)
inactive: [1] -7.75% | [2] 6.8% | [3] 0.5% | [4] -3.65% | [5] 22.6% | [6] 3.7%

O=C(Cc1cc[n+]([O-])cc1)C(=O)Nc1cc(Cl)c(Cl)cc1Cl
inactive: [1] -27.4% | [2] -11.9% | [3] -21.5% | [4] -17.1% | [5] -17.8% | [6] -20.1%

CCSc1nc(C)c(C)c(=O)[nH]1
inactive: [1] 14.2% | [2] -10.9% | [3] 22.4% | [4] 16% | [5] 21.8% | [6] 12.8%

CCCn1cnc2c(NN=O)ncnc21
inactive: [1] -42% | [2] -13.2% | [3] -51.6% | [4] -23.2% | [5] -9.35% | [6] -45.5%

Cc1nc([N+](=O)[O-])cn1CC(=N)N
inactive: [1] -23% | [2] -28.8% | [3] -16.1% | [4] -5.15% | [5] -25.6% | [6] -38.7%

Cc1ccc(OP2(Oc3ccc(C)cc3)=NP(Oc3ccc(C)cc3)(Oc3ccc(C)cc3)=NP(Oc3ccc(C)cc3)(Oc3ccc(C)cc3)=N2)cc1
inactive: [1] 10.6% | [2] -4.15% | [3] -17.6% | [4] -4.5% | [5] 2.7% | [6] 0.4%

O=C(N=c1ccc2nc(=O)[nH]n(O)c-2c1)C(F)(F)F
inactive: [1] -12.1% | [2] 5.5% | [3] -13.4% | [4] -10.3% | [5] -46.6% | [6] -32.7%

COc1ccc2c(c1)N(S(=O)(=O)c1ccc(C)cc1)C[C@@H]1c3cc(O)c(OCc4ccccc4)cc3O[C@H]21
inactive: [1] -8.95% | [2] 7.9% | [3] -7.8% | [4] -6.8% | [5] 2.4% | [6] 15.6%

NCCCOc1ccccc1
inactive: [1] -3.6% | [2] -7.8% | [3] -5.1% | [4] -10.3% | [5] -7.05% | [6] -9.35%

Cn1cnc(N2CCCC2)c(C#N)c1=S
inactive: [1] 3.45% | [2] -4.95% | [3] -4.7% | [4] -12.2% | [5] 2.55% | [6] 0.25%

COC(=O)C1CC[N-]CC1.COC(=O)C1CC[N-]CC1.[Cl][Pt+2][Cl]
inactive: [1] -0.15% | [2] 6.9% | [3] -6.8% | [4] -24.4% | [5] -4.15% | [6] 21.2%

CCCCCCC(=O)/C=C/c1ccc(OCc2ccccc2)c(OCc2ccccc2)c1
inactive: [1] 33.9% | [2] -2.6% | [3] 18.5% | [4] 23.9% | [5] -2.15% | [6] 16.1%

CCOC(=O)c1ccc(NC(=O)Nc2cc(Cl)c(OC)cc2OC)cc1
active: [1] 75% | [2] 90.7% | [3] 94% | [4] 91.8% | [5] 76.1% | [6] 85.8%

O=C(Nc1ccc(Cl)cc1Cl)C1C(=O)C(=O)N(c2ccc(Cl)cc2Cl)C1=O (stereo not given)
inactive: [1] 10.8% | [2] -10.1% | [3] -1.35% | [4] 26% | [5] 0.8% | [6] 14.4%

O=CC(=O)c1ccc(Cl)cc1
inactive: [1] 1.9% | [2] 5.5% | [3] 8.4% | [4] 31.1% | [5] -9.5% | [6] 14.8%

CC(C)CCOc1ccc(CCO)cc1
inactive: [1] 0.45% | [2] -8.9% | [3] -4.5% | [4] -7.75% | [5] -36.4% | [6] -24.8%

C=C(C(=C)N1N=NC2C3CCC(C3)C21)N1N=NC2C3CCC(C3)C21 (stereo not given)
inactive: [1] -5.9% | [2] -15.9% | [3] 10.3% | [4] 7.15% | [5] -4.75% | [6] -7.95%

CCN(CC)CCCNc1ncnc2onc(C)c12
inactive: [1] 15.3% | [2] 15.2% | [3] 2.2% | [4] 6.15% | [5] 1.45% | [6] -9.3%

CCCC(=O)OCC(O)CO (stereo not given)
inactive: [1] 12.2% | [2] 1.5% | [3] 1.3% | [4] 18.5% | [5] 4.1% | [6] 18.6%

Cc1nc2ccccc2c(=O)n1C(C)(C)CCl
inactive: [1] 10.1% | [2] 30.6% | [3] 11.1% | [4] -14.7% | [5] 30.3% | [6] 19.9%

C1COC2OCCOC2O1 (stereo not given)
inactive: [1] 5.2% | [2] -2.05% | [3] 4.6% | [4] -2.55% | [5] 1.4% | [6] 0.7%

CCc1ccccc1NC(C)=O
inactive: [1] -4.75% | [2] -16.4% | [3] -8.7% | [4] -5.2% | [5] 0.25% | [6] -12.7%

COc1ccc2c(c1)CCC1=C2CCC(C(=O)O)C1(C)C(=O)O (stereo not given)
inactive: [1] 1.9% | [2] -3% | [3] 9.25% | [4] 4.15% | [5] -4.25% | [6] -25.4%

Clc1ccc(/C=N/c2ccccn2)cc1
inactive: [1] -37.2% | [2] -51.4% | [3] -22.8% | [4] 19.9% | [5] -54.1% | [6] -31.1%

CCC1(C)NC(=O)OC1=O (stereo not given)
inactive: [1] 2.25% | [2] -5.7% | [3] -27.6% | [4] 7.75% | [5] 20.5% | [6] 4.65%

CCCCCCCCCCCCCCCCCCCCc1ccccc1
inactive: [1] 25.9% | [2] 10.3% | [3] 1.2% | [4] 12.7% | [5] -14.2% | [6] 26.4%

O=C(c1cccc(C(=O)N(c2ccccc2)c2ccccc2)n1)N(c1ccccc1)c1ccccc1
inactive: [1] -47.5% | [2] -11.2% | [3] -32.1% | [4] 15.6% | [5] -11.8% | [6] -1.8%

CC1(C)C=Cc2c(cc(O)c3c(=O)c4cc(Cl)ccc4[nH]c23)O1
inactive: [1] -14.2% | [2] -42.4% | [3] -14.8% | [4] -18.1% | [5] -15% | [6] -12.1%

COC1CC(N=[N+]=[N-])C(OC(=O)c2ccccc2)C(CBr)O1 (stereo not given)
inactive: [1] 22.4% | [2] 18.1% | [3] 22.6% | [4] -4.4% | [5] 7.4% | [6] 19.6%

COC(=O)c1nc2c(N)nc(-c3ccccc3)nc2nc1N
inactive: [1] 8.9% | [2] -7.4% | [3] 23.1% | [4] 11.3% | [5] -16.6% | [6] -1.95%

CCN(CC)C(=O)/C(C)=C(\C)c1ccccc1
inactive: [1] -12.7% | [2] 11.8% | [3] -11.6% | [4] 8.3% | [5] 2.9% | [6] -1.45%

O=C(O)CCN1CCCS(=O)(=O)C1=O
inactive: [1] 11.8% | [2] 8% | [3] -0.35% | [4] 9% | [5] -0.85% | [6] -5.3%

O=C(O)/C=C\C(=O)Nc1ccc(N=Nc2ccccc2)cc1
inactive: [1] -34.6% | [2] -39.9% | [3] -7.95% | [4] -3.65% | [5] -18.8% | [6] -2.9%

CCCCOc1ccc(Nc2c(C(=O)OCC)cnc3cc4c(cc23)OCO4)cc1
inactive: [1] -3.3% | [2] -9% | [3] -0.25% | [4] 8.2% | [5] -3.45% | [6] -9.4%

COC(=O)C(C(=O)C(=O)Nc1nc2ccc(OC)cc2s1)c1cnc2ccccc2n1 (stereo not given)
inactive: [1] -13.2% | [2] -23.2% | [3] -45% | [4] 22.6% | [5] -7.5% | [6] -6.15%

CCC(/C=C\C(C)C1CCC2C3CC=C4CC(OS(=O)(=O)c5ccc(C)cc5)CCC4(C)C3CCC12C)C(C)C (stereo not given)
inactive: [1] -9.9% | [2] -3.95% | [3] -16.6% | [4] -5.6% | [5] 1.1% | [6] -32.1%

CC(=O)Oc1cccc(OC(=O)Nc2ccc(C)c(NC(=O)Oc3cccc(OC(C)=O)c3)c2)c1
inactive: [1] 26.2% | [2] 22.6% | [3] 9.75% | [4] 19.3% | [5] -0.4% | [6] 34.5%

CCN(CC)CCOC(=O)C(c1ccccc1)C1C=CCCC1 (stereo not given)
inactive: [1] 38.8% | [2] 2.6% | [3] 19.1% | [4] -1.15% | [5] -3.1% | [6] 30.4%

C/C(=N/NC(N)=O)C1CCC(C)CC1 (stereo not given)
inactive: [1] 39% | [2] 31.8% | [3] 21.9% | [4] 12.3% | [5] 8.2% | [6] 31%

O=C(Nc1ccc(N=C=S)cc1Cl)c1cc(Br)cc(Br)c1O
active: [1] 94.3% | [2] 96.7% | [3] 95.6% | [4] 97.1% | [5] 96.8% | [6] 94.7%
